Out of some 200,000 compounds screened, about 18,000 (9%) were called active. The sample holds actives, similar compounds and a random draw of the others, so the mix is not that of the screen. Unmarked numbers belong to inactive results. Cut-off read from the data, not from the text of the source: active = inhibition above about 50%; inactive = the rest.
Experiment: antileishmanial activity against promastigotes – primary screen (AID 1063);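 note: promastigotes grown with compound for 44 hours at 28 °C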
Settings: Leishmania major promastigotes, resazurin fluorescence viability; at 10 µM; hits give high values

SMILES | inhibition
COc1cc(OC)cc(C(=O)OCC(=O)Nc2sccc2C(N)=O)c1 | 18.3%
CCOC(=O)C1=C(CN2CCc3ccccc32)NC(=O)NC1c1ccc(Cl)cc1 (configuration not stated) | 55.5% (active)
CC(C)N(Cc1nc(-c2ccc3c(c2)OCO3)no1)CC1CCC(=O)N1 (configuration not stated) | -6.4%
CC(=O)O[C@]1(C(C)=O)CC[C@H]2[C@@H]3C=C(C)C4=CC(=O)CC[C@]4(C)[C@H]3CC[C@@]21C | 69.8% (active)
CSCC(=O)N1CCCC(C(=O)c2cc(F)ccc2F)C1 (configuration not stated) | -4.01%
COc1cccc(NC(=O)COC(=O)CCOc2ccccc2OC)c1 | -0.7%
S=C(c1ccc(-c2ccccc2)o1)N1CCCCC1 | 12.2%
CCOc1cc(C)c(Cl)cc1S(=O)(=O)n1nnc2ccccc21 | 1.2%
CC(=O)C1=C(C)NC(C)=C(C(C)=O)C1c1cn(-c2ccccc2)nc1-c1cccs1 | 79.7% (active)
Clc1cccc(CN2COc3c(cc(Cl)c4cccnc34)C2)c1 | 101% (active)
CCN(CC(=O)NCc1cccs1)S(=O)(=O)c1ccc(NC(C)=O)cc1 | -3.41%
COc1ccc(NS(=O)(=O)c2ccc(O)c(C(=O)OCC(=O)NC3CCCCC3)c2)cc1 | -3.84%
Cc1noc(/C=C/N(C)C)c1S(=O)(=O)N1CCCC(C(=O)NCc2ccco2)C1 (configuration not stated) | -6.58%
COCC1CCCN(Cc2cn[nH]c2-c2cc3ccccc3o2)C1 (configuration not stated) | 11.4%
Cc1ncc([N+](=O)[O-])n1CCOC(=O)c1ccc(Br)cc1 | 13.8%
C/C(=N\NC(=O)c1cccnc1)c1ccc(-n2ccnc2)cc1 | -1.06%
COCCN(CCOC)S(=O)(=O)c1ccc(C(=O)Nc2nc3c(s2)CCc2ccccc2-3)cc1 | 78.1% (active)
Cc1cccc(NC(=S)NCc2ccc3[nH]c4c(c3c2)CCCC4)c1 | 11.1%
COc1ccc(OCCCON2C(=O)c3ccccc3C2=O)cc1 | -2.83%
Cc1onc(-c2ccccc2)c1C(=O)NNC(=S)NC(=O)c1ccc(F)cc1 | -0.74%
O=C(Nc1cc(S(=O)(=O)N2CCOCC2)ccc1Cl)c1cc(=O)c2ccccc2o1 | 31.5%
COc1ccc(CC(NC(C)=O)C(=O)NC2CCN(C(=O)C3CC3)CC2)cc1OC (configuration not stated) | -1.59%
CNC(=O)COC(=O)c1cc(-c2ccc(OC)cc2)nc2ccccc12 | 6.03%

SMILES | inhibition
O=C(/C=C/c1ccc(Cl)cc1)Nc1ccc(Br)cn1 | 0.77%
COc1ccc(NC(=S)NC2CCS(=O)(=O)C2)cc1 (configuration not stated) | 6.02%
N/C(Cc1ccc([N+](=O)[O-])cc1)=N\OC(=O)COc1ccc2ccccc2c1 | -4.21%
Cc1ccc(C(=O)COc2cccc(NC(=O)c3ccco3)c2)cc1 | 64.6% (active)
CS(=O)(=O)Nc1cccc(C2=NN(S(=O)(=O)c3ccccc3)C(c3cccs3)C2)c1 (configuration not stated) | 90.1% (active)
CC(=O)c1cccc(NC(=O)Nc2ccc(C)cc2)c1 | -3.66%
CCc1c(C)nc2c(OC)cccc2c1Cl | -3.45%
Cc1cc(=O)oc(C)c1C(=O)NCCN(C)Cc1ccccc1 | 9.38%
Cc1cc(NC(=O)/C=C/C(=O)N(CC(=O)NC2CCCC2)c2ccc(F)cc2)no1 | 5.25%
C(=N/Nc1cc(N2CCOCC2)nc(N2CCOCC2)n1)/c1ccccc1 | -1.17%
COCCNCCOCCOc1cccc(OC)c1 | 1.86%
CS(=O)(=O)N(CC(=O)NC1CCCC1)Cc1ccc(F)cc1 | -5.9%
CC(=O)N1CCN(S(=O)(=O)c2c(F)cc(F)c(Cl)c2F)CC1 | 0.83%
CCc1cc2cc(OC)ccc2nc1SCC(=O)Nc1cc(OC)c(OC)cc1C(=O)O | -7.93%
O=C(/C=C\NCC(=O)c1ccccc1)c1ccccc1 | 2.41%
CC(C)CCN1CCN(C/C=C/c2ccco2)CC1CCO (configuration not stated) | 5.83%
CC(C)=CCN1CCN(Cc2ccc(Oc3ncccn3)cc2)CC1CCO (configuration not stated) | -0.29%
Cc1cccc(CC(=O)N2CCN=C2SCc2ccc([N+](=O)[O-])cc2)c1 | 88.4% (active)
CC(C)C(c1nnnn1C(C)(C)C)N1CCN(Cc2cccnc2)CC1 (configuration not stated) | -1.86%
CCOC(=O)C/C(C)=N\Nc1ccc([N+](=O)[O-])cc1[N+](=O)[O-] | 2.68%
Cc1nc(N2CCN(c3ccccn3)CC2)c2c(C)c(C(=O)Nc3ccc(F)cc3)sc2n1 | 43.6%
CC(=O)c1cc(C#N)c(N2CCCCC2)nc1C | -3.09%
C/C(=N/N1CCN(Cc2cccc3ccccc23)CC1)c1cccnc1 | 17.2%

SMILES | inhibition
Nc1ccc(C(=O)OCC(=O)NC2CCCc3ccccc32)cc1[N+](=O)[O-] (configuration not stated) | -5.78%
Cn1ncc2c(Nc3cccc4ccccc34)ncnc21 | -6.4%
CCc1nnc(NS(=O)(=O)c2ccc(N=Cc3c(C)[nH]n(-c4ccc(C)cc4)c3=O)cc2)s1 | -3.52%
Cc1ccc(C)c(NC(=O)CSc2nc3c(oc4ccccc43)c(=O)n2-c2ccccc2)c1 | 97.7% (active)
O=C(C1CCCO1)N(c1ccc(F)cc1)C1C=CS(=O)(=O)C1 (configuration not stated) | -5.34%
COc1ccc(CCNC(=O)CSc2nnc3ccc(-c4ccncc4)nn23)cc1 | -2.23%
CC(=O)c1ccc(NC(=O)N[C@@H](Cc2ccccc2)C(=O)O)cc1 | -5.12%
CN(Cc1ccccc1)c1nc2c(c(=O)[nH]c(=O)n2C)n1CCSc1nc2ccccc2[nH]1 | 95% (active)
Cc1nn(-c2ccccc2)c(C)c1/C=N/NC(=O)CSc1nc2ccccc2c(=O)n1-c1ccccc1 | 14.7%
Cc1ccc(NC(=S)NCc2ccccc2Cl)c(C)c1 | 22.1%
Cn1c(CCC(=O)OCC(=O)NCc2ccccc2Cl)nc(=O)c2ccccc21 | -0.71%
CCOC(=O)c1sc(NC(=O)C(CC)Sc2nccn2C)nc1C (configuration not stated) | 9.41%
COc1ccc(CN2CN(C3CCCC3)CSC2=S)cc1 | 5.66%
COc1ccc(C2=NN(c3nc4ccccc4s3)C(=O)C2)cc1 | -7.22%
CCc1ccc2c(c1)C(c1ccc([N+](=O)[O-])cc1)=NNC(c1ccccc1)=N2 | 60.2% (active)
CC(C)(C)NC(=O)CN1CCC(NC(=O)C23CC4CC(CC(C4)C2)C3)CC1 | 3.92%
CCOC(=O)c1c(NC(=O)C2CC=CCC2C(=O)O)sc(C)c1CC (configuration not stated) | 0.64%
CCCCC(CC)CNC(=O)C(=O)C1C(=O)Nc2ccccc21 (configuration not stated) | -2.85%
CCOn1c(=O)c(=O)n(O)c2ccccc21 | -2.81%
COc1ccc(C(=O)Nc2ncc3c(n2)-c2ccccc2CC3)cc1 | 33.3%
O=C1/C(=C\c2ccccc2Cl)SC(=S)N1CCC(=O)N1CCCc2ccccc21 | 97.9% (active)
CN(C)CCOc1cccc(Br)c1 | -3.33%
CN(c1ccccc1)S(=O)(=O)c1ccc(Cl)c(C(=O)OCC(=O)N2CCOCC2)c1 | 1.28%

SMILES | inhibition
COc1cccc(C2c3[nH]c4ccccc4c3CCN2Cc2cccc(C)n2)c1 (configuration not stated) | 82.2% (active)
COc1cc(CN2CC(C)CC(C)C2)cc([N+](=O)[O-])c1O (configuration not stated) | 16.2%
COc1ccccc1/C=C/CN1CCC(CO)(Cc2ccccc2)CC1 | 32.1%
COc1cc(CNc2ncn[nH]2)ccc1OCc1ccccc1C | -5.58%
COc1cccc(/C=C/c2ccc3ccccc3n2)c1OC(C)=O | 75.8% (active)
CCN1CCN(CC(=O)c2cc(OC)c(OC)c(OC)c2)CC1 | -5.32%
Fc1ccc(Cn2nnnc2C(c2cccs2)N2CCCCCC2)cc1 (configuration not stated) | 5.18%
COc1ccc(C(=O)Nc2nc(-c3ccc(S(=O)(=O)N4CCOCC4)cc3)cs2)cc1 | 80.4% (active)
CCN(CC)CCN(C(=O)c1cccc([N+](=O)[O-])c1)c1nc2ccc(OC)cc2s1 | 1.41%
COc1ccc2c(c1)cc1n2CCN=C1NN | 84.1% (active)
COc1ccc(NC(=O)C(Br)C(C)C)cc1 (configuration not stated) | -2.81%
S=C(NCc1cccs1)Nc1ccc(Cl)cc1 | 10.1%
Cc1ccnc(Nc2nc3ccccc3s2)n1 | 11.8%
Cc1ccc(NC(=O)CN(C)S(=O)(=O)c2cnc[nH]2)cc1C | -1.54%
COc1cc(S(=O)(=O)N(Cc2cccs2)C2CC2)ccc1-n1cnnn1 | 99.8% (active)
c1csc(-c2nnc(COc3ccc4c(c3)OCO4)o2)c1 | 5.84%
CCC(=O)Nc1nc2ccccc2n1Cc1ccccc1C | 97.5% (active)
Cc1nn(CC#N)c(=O)n1N(C)c1ncc(C(F)(F)F)cc1Cl | -6.01%
CC1(C)CN(c2ccc(-c3ccnc4ncnn34)cc2)C1=O | 8.31%
CCn1c(O)c(N=NC(=O)c2cccc(S(=O)(=O)N3CCCCC3)c2)c2ccccc21 | 3.18%
CCCCC(C(=O)OCC(=O)c1ccc(OC)cc1)N1C(=O)c2ccccc2C1=O (configuration not stated) | -3.44%
Cc1cc(C(=O)CC#N)c(C)n1-c1c(C)n(C)n(-c2ccccc2)c1=O | -0.96%
O=C1N=C(N2CCCC2)S/C1=C\c1cccc(Br)c1 | 96.6% (active)

Source: PubChem BioAssay AID1063 (University of Pittsburgh Molecular Library Screening Center, 2008)
